# Laboratory results as given in ChEMBL document CHEMBL2218924, “A broad activity screen in support of a chemogenomic map for kinase signalling research and drug discovery” (Biochem J, 2013).
# Target: T1, 3-phosphoinositide-dependent protein kinase 1 (Homo sapiens) (UniProt O15530)
# T1 sequence (whole entry): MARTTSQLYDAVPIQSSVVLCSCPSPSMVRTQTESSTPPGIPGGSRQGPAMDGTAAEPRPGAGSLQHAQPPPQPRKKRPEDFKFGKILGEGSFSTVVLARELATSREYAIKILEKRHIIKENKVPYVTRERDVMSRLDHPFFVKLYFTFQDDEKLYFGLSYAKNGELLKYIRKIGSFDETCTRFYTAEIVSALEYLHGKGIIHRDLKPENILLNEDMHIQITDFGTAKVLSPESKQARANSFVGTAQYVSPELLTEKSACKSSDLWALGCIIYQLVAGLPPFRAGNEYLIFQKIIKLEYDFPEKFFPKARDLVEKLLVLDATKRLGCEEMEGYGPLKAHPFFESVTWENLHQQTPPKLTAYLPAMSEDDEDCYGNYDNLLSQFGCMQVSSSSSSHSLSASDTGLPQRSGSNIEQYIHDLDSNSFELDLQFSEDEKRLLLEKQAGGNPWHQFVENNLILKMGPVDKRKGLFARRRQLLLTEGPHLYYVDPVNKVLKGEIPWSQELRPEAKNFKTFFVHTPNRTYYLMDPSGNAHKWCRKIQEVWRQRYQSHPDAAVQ
# Conditions: at 1 µM
row,SMILES,residual activity [%]
1,COc1ccc2c(c1)c(C1=C(c3c[nH]c4ccccc34)C(=O)NC1=O)cn2CCCN(C)C,62
2,c1ccc(-c2cnc(Nc3ccc(OCCN4CCCC4)cc3)s2)cc1,113
3,O=C(O)/C=C/c1cc(Br)c(Br)c(Br)c1Br,107
4,CC(C)(C)c1nc2c3ccc(F)cc3c3c(=O)[nH]ccc3c2[nH]1,3
5,O=C1Cc2c([nH]c3ccc([N+](=O)[O-])cc23)-c2ccccc2N1,45
6,CCN(CC)CCNC(=O)c1c(C)[nH]c(/C=C2\C(=O)Nc3ccc(Cl)cc32)c1C,78
7,O=C(CCCc1ccc(-c2ccccc2F)cc1)Nc1ccc(O)cc1,105
8,O=C1NC(=O)C(c2c[nH]c3ccccc23)=C1c1c[nH]c2ccccc12,71
9,Nc1ncnc2[nH]nc(Nc3ccc(F)cc3)c12,92
10,Cn1c2ccccc2c2c3c(c4c5ccccc5n(CCC#N)c4c21)CNC3=O,6
11,CCCCc1c(-c2ccc(OC)cc2)[nH]c2nccnc12,70
12,COc1cc2c(cc1OC)-c1n[nH]c(Nc3cccc(F)c3)c1C2,104
13,O=C(c1cc2cc(O)ccc2[nH]1)c1cc2cc(O)ccc2[nH]1,79
14,CC(C)(C)n1nc(Cc2cccc3ccccc23)c2c(N)ncnc21,108
15,Nc1ncnc2c1c(-c1ccc(Oc3ccccc3)cc1)cn2C1CCCC1,104
16,O=C1NC(=O)c2c1c1c3ccccc3[nH]c1n1cncc21,56
17,NC(=O)Nc1sc(-c2ccc(F)cc2)cc1C(N)=O,57
